Source: PubChem BioAssay (EPA / NIEHS)
Records with an inconclusive call do not appear. Where a structure was tested more than once in an assay, its records may differ in their call. Calls of active or inactive are those of the source. Rule for the calls: active = hit-call score of the fitted dose curve at least 0.9, where 1 is the maximum; inconclusive = response in the unintended direction; inactive = score below 0.9.

target: Nuclear receptor subfamily 1 group I member 2 (Homo sapiens) (UniProt O75469); test: ATG_PXR_TRANS: Attagene TRANS-FACTORIAL HepG2 Assay for human Pregnane X Receptor (PXR) (AID 2283008)
Sequence (O75469 whole entry, looked up): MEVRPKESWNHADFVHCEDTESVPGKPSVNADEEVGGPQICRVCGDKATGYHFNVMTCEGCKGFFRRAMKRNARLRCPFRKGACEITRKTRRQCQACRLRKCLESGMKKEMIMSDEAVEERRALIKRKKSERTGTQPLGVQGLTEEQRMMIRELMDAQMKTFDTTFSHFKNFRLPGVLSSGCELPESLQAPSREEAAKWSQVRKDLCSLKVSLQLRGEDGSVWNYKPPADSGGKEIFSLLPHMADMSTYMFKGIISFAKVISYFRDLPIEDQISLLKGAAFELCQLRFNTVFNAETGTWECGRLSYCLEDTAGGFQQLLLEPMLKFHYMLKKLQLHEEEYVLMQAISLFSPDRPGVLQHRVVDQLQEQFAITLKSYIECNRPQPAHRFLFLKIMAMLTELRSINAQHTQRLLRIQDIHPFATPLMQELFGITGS
Procedure: ATG_TRANS is a cell-based, multiplexed-readout assay that uses HepG2, a human liver cell line, with measurements taken at 24 hours after chemical dosing in a 24-well plate.ATG_PXR_TRANS is one of 30 assay component(s) measured or calculated from the ATG_TRANS assay. It is designed to make measurements of mRNA induction, a form of inducible reporter, as detected with fluorescence intensity signals by Reverse transcription polymerase chain reaction (RT-PCR) and Capillary electrophoresis technology.Data from the assay component ATG_PXR_TRANS was analyzed into 1 assay endpoint. This assay endpoint, ATG_PXR_TRANS, was analyzed in the positive analysis fitting direction relative to DMSO as the negative control and baseline of activity. Using a type of inducible reporter, measures of mRNA for gain-of-signal activity can be used to understand the reporter gene at the transcription factor-level as they relate to the gene NR1I2. Furthermore, this assay endpoint can be referred to as a primary readout, because this assay has produced multiple assay endpoints where this one serves a reporter gene function. To generalize the intended target to other relatable targets, this assay endpoint is annotated to the nuclear receptor intended target family, where the subfamily is non-steroidal.
Human liver HepG2 cells are transiently transfected with multiple reporter transcription units (MRTUs) in 6-well plates using FuGene 6 reagent (Roche; 3 ml FuGene/1 mg DNA). The MRTU constructs are regulated by a cis-regulating element (promoter). […] A major difference between the CIS and TRANS system is that in CIS activities of endogenous TFs are measured, whereas the TRANS assay evaluates changes in activities of exogenous, chimeric NR-Gal4 proteins. […] At the end of 24 hour incubation, total RNA was isolated using TriZol reagent (Invitrogen). The isolated RNA is then reverse-transcribed using oligo(dT) primer and Mo-MLV reverse transcriptase (Invitrogen) with DNAse I (Ambion) treatment for 30 min. The one-tenth of the produced cDNA was amplified by PCR using Taq DNA polymerase (Invitrogen) and two reporter sequence-specific primers. The PCR products were fluorescently labeled by primer extension with 6-arboxyfluorescein (6-FAM) 5'-labeled reporter sequence-specific primer (2 min at 95 C, 20 s at 68 C and 10 min at 72 C) and these products were digested with 5U of HpaI (New England Biolabs) for 2h at 37 C. The fragments were purified using Qiaquick PCR columns (Qiagen), analyzed on an ABI 3130xL genetic analyzer (Applied Biosystems) with peak positions identified by using a set of X-rhodamine (ROX)-labeled MapMarker1000 molecular weight standards (BioVentures). The raw capillary electrophoresis data was processed using Attagraph software (Attagene).

Compound	AC50	outcome
COc1cc(OC)nc(NC(=O)NS(=O)(=O)c2ncccc2C(=O)N(C)C)n1	100 µM (active)	–
BrCCBr	–	inactive
CCC(C)c1cccc(C(C)CC)c1O (stereo not given)	4.53 µM (active)	–
C1CCC(NC2CCCCC2)CC1	–	inactive
CCCCCCCCSC(=O)Oc1cc(Cl)nnc1-c1ccccc1	–	inactive
CC1(C)CCC(Cc2ccc(Cl)cc2)C1(O)Cn1cncn1 (stereo not given)	1.84 µM (active)	–
COC(=O)c1sccc1S(=O)(=O)NC(=O)Nc1nc(C)nc(OC)n1	–	inactive
C=CC(=O)N(C)C	–	inactive
CC(=[OH+])/C=C(/C)[O-].CC(=[OH+])/C=C(/C)[O-].CC(=[OH+])/C=C(/C)[O-].[Al]	–	inactive
CCOC(=O)CP(=O)(OCC)OCC	–	inactive
O=P(O)(O)CN(CP(=O)(O)O)CP(=O)(O)O	–	inactive
CCCCCCCCCl	–	inactive
COS(=O)(=O)c1ccc(C)cc1	–	inactive
CC(Br)C(=O)O (stereo not given)	–	inactive
O=C1C(Cl)=C(Cl)C(=O)c2ccccc21	–	inactive
Oc1c(I)cc(I)cc1I	6.69 µM (active)	–
C[C@]12CCC(=O)C[C@@H]1CC[C@@H]1[C@@H]2CC[C@]2(C)[C@@H](O)CC[C@@H]12	11.9 µM (active)	inactive
O=C(O)C(F)(F)C(F)(F)C(F)(F)C(F)(F)C(F)(F)C(F)(F)F	–	inactive
CC(C#N)CCC#N (stereo not given)	–	inactive

Compound	AC50	outcome
CC(=O)C(Cl)C(=O)N(C)C (stereo not given)	–	inactive
CCOP(=S)(OCC)Oc1ccc(S(C)=O)cc1 (stereo not given)	7.06 µM (active)	–
CCN(CC)C(=O)Cl	–	inactive
C=CC(=O)OCCCCCC(C)C	–	inactive
O=C(CCl)CCl	–	inactive
O=C(O)C(Cl)(Cl)Cl	–	inactive
COC[C@H](C)N(C(=O)CCl)c1c(C)csc1C	33.7 µM (active)	–
COP(=S)(OC)Oc1ccc(Sc2ccc(OP(=S)(OC)OC)cc2)cc1	4.45 µM (active)	–
COc1cccc(C=O)c1	–	inactive
C[C@@H]1C[C@@H]([C@H](O)CC2CC(=O)NC(=O)C2)C(=O)[C@@H](C)C1	–	inactive
Cc1ccc2ccccc2c1C	–	inactive
CCCCCCCCc1ccc(O)cc1	7.55 µM (active)	inactive
O=C(OC1CCCCC1)c1ccccc1C(=O)OC1CCCCC1	0.554 µM (active)	–
COc1cc2c(cc1OC)[C@@]13CCN4CC5=CCO[C@H]6CC(=O)N2[C@H]1[C@H]6[C@H]5C[C@H]43	–	inactive
ClC(Cl)=C(Cl)C(Cl)=C(Cl)Cl	–	inactive
CCN1CCC2(CC1)COc1cc3c(cc12)N(C(=O)c1ccc(-c2ccc(-c4nnc(C)o4)cc2C)cc1)CC3	–	inactive
Nc1ncc([N+](=O)[O-])s1	–	inactive
Cc1cc(Cl)ccc1O[C@H](C)C(=O)O	–	inactive
O=C/C=C/c1ccccc1	12.1 µM (active)	–
